Tau fluor cs = Counterscreen qHTS for Inhibitors of Tau Fibril Formation, Fluorescence Polarization | tau K18 P301L Alexa594 fluorescence, heparin fibrillization | Potency, µM (highest dose often 57.7 µM), for the others: at the top dose activity change, negative = decrease | 280,000 tested, 0.93% active | AID 1463, 2008; also: nearly all actives have a fitted effect of over 55% in size
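Human K18 P301L tau (15 uM unlabeled plus 0.24 uM Alexa 594-labeled, final) in 100 mM sodium acetate pH 7 was mixed with compound and 20 uM heparin and incubated 6 hr at 37 C.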
Tau FP inhib = qHTS for Inhibitors of Tau Fibril Formation, Fluorescence Polarization. Microtubule-associated protein tau (Homo sapiens), P10636. K18 P301L tau heparin fibrillization, Alexa594 FP, 6 h. Potency, µM (top dose mostly 57.7 µM), for inactives: at the top dose activity, negative = inhibition, hits mostly inhibitors. 280,000 tested, 0.39% active; also: nearly all actives have a fitted effect of over 55% in size
Target sequence (P10636 561-689 P618L limits assumed): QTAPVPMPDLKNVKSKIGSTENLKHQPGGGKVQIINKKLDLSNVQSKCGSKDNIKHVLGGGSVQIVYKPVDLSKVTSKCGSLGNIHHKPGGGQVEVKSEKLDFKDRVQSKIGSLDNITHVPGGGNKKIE
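Read-out: fluorescence polarization of Alexa 594-labeled tau (0.24 uM), 555 nm excitation, 632 nm emission. Mixtures held 15 uM unlabeled K18 P301L, compound and 20 uM heparin, pH 7 acetate buffer, incubated 6 hr at 37 C.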
TR SRC2 fluor cs = Total Fluorescence Counterscreen for Inhibitors of the Interaction of Thyroid Hormone Receptor and Steroid Receptor Coregulator 2; TRb/SRC2 Texas Red total fluorescence interference; Potency, µM (titrated, usually from 106 µM), without a hit: at the highest dose fluorescence change, negative = quenching; 280,000 tested, 0.29% active; active = well fitted curve in either direction with a large enough effect; inconclusive = small, poorly fitted or top-dose-only effect
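Human TRβ ligand-binding domain (0.6 uM) and Texas Red SRC2 peptide (20 nM) in Tris buffer with 1 uM T3 and 5% DMSO were incubated with pinned compound for 5 hr at ambient temperature. Total fluorescence was computed as S + 2P (555/632 nm).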
TRb-SRC2 inh = qHTS for Inhibitors of the Interaction of Thyroid Hormone Receptor and Steroid Receptor Coregulator 2; Thyroid hormone receptor beta (Homo sapiens), P10828; TRbeta-SRC2 peptide binding, fluorescence polarization; receptor liganded with 1 µM T3; Potency, µM (highest dose often 106 µM), inactives show top-dose activity change, negative = inhibition, usual class: inhibitors; 280,000 tested, 0.065% active; AID 1469, 2008;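 also: plate controls were bound peptide for no effect and peptide without receptor for full effect; nearly all actives have a fitted effect of over 50% in size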
Target sequence (P10828 whole entry, looked up): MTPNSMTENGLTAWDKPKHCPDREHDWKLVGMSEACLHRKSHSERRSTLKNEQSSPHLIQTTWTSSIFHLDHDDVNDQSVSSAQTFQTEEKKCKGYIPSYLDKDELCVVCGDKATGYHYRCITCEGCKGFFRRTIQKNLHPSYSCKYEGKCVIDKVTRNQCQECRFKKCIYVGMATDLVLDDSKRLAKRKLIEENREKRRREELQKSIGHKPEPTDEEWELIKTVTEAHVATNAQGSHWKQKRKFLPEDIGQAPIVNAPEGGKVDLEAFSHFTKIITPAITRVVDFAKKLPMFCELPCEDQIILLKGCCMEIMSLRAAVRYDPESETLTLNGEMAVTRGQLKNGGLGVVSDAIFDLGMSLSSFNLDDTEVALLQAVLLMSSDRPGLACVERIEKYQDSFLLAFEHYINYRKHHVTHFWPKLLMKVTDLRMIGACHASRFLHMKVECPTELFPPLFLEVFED
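Read-out is fluorescence polarization (555 nm excitation, 632 nm emission) of a Texas Red SRC2 coactivator peptide; loss of signal reflects blocked binding to human TRb ligand-binding domain in the presence of 1 uM T3.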
Tau ThT inhib = qHTS for Inhibitors of Tau Fibril Formation, Thioflavin T Binding; Potency, µM (top dose mostly 57.4 µM), for the others: at the top dose activity, negative = inhibition, actives largely listed as inhibitors; recombinant tau K18 P301L (four-repeat tau fragment), heparin-induced fibrillization, ThT fluorescence; 270,000 tested, 2.1% active; also: nearly all actives have a fitted effect of over 55% in size
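Tau K18 P301L fragment (15 uM unlabeled plus 0.24 uM Alexa 594-labeled) in 100 mM sodium acetate pH 7 with compound, fibrillization induced by 20 uM heparin for 6 hr at 37 C. Thioflavin T (30 uM) added, fluorescence read after 1 hr (ex 450, em 510 nm).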
* marks the source's active call; other numbers are inactive results; ? = inconclusive; . = no result given; [ ] = remark or other dose. Compounds with a hit are over-represented: about 3% of the library has one in this group of screens. Unless noted, calls follow the shape of the dose curve; as a rule, active = well fitted curve in the direction sought with a large enough effect; inconclusive = small, poorly fitted or top-dose-only effect, or another doubt; inactive = no such curve, though single readings can be large; an effect the other way counts as inactive or inconclusive. Unless noted, % is scaled to controls: 0 for no effect and ±100 for the full control effect; potency is read from the fitted curve at half-maximal effect.

SMILES	Tau fluor cs	Tau FP inhib	TR SRC2 fluor cs	TRb-SRC2 inh	Tau ThT inhib
Nc1c(C(=O)N/N=C/c2cccnc2)oc2nc(-c3ccco3)cc(-c3ccco3)c12	?	?	-3.3%	-1.3%	15.8µM*
O=C(NCCN1CCCC1)c1ccccc1Cl	-10.2%	-2.4%	-0.7%	1.2%	-8.0%
COc1cccc(CNc2ccc(N3CCCCC3)cc2)c1OC	?	?	3.9%	-24.7%	14.1µM*
CCc1ccccc1Nc1nc2ccccc2n2cnnc12	-18.1%	-0.9%	0.0%	0.4%	-6.6%
O=C(CN(c1cccc(Br)c1)S(=O)(=O)c1ccccc1)N1CCc2ccccc2C1	-14.1%	-1.8%	7.6%	-2.2%	-2.1%
COc1ccc(CCNC2=C(Cl)C(=O)N(CCc3ccc(OC)c(OC)c3)C2=O)cc1OC	-0.3%	-4.6%	-0.4%	-11.7%	-6.9%
Cc1ccc(S(=O)(=O)c2nc(S(C)(=O)=O)sc2N(C)Cc2ccccc2)cc1	-22.1%	-9.8%	-1.6%	-1.3%	-6.2%
Cn1c(=O)n(C)c2cc(N3CCOCC3)c(NC(=O)c3ccc(Cl)cc3)cc21	-7.2%	2.8%	1.6%	-3.1%	-6.3%
O=C(NCCCN1CCN(c2cccc(Cl)c2)CC1)c1cnn(-c2ccc(F)cc2)c1-n1cccc1	-16.0%	2.5%	-0.7%	-2.7%	?
O=C(O)CCC/C=C\C[C@@H]1C(/C=C/[C@@H](O)COc2cccc(C(F)(F)F)c2)[C@@H](O)C[C@@H]1O (stereo partly specified)	-4.4%	-6.9%	-0.4%	-3.2%	-2.5%
CC(C)c1ccc(NC(=O)C2CCCN(S(=O)(=O)c3ccc4[nH]c(=O)ccc4c3)C2)cc1 (stereo unspecified)	-8.8%	-16.6%	1.2%	-7.4%	5.6%
Cc1cc([N+](=O)[O-])ccc1NC(=O)c1ccco1	6.6%	-6.8%	2.3%	0.8%	9.9%
N#C/C(=C\c1ccc(Sc2ccc(Cl)cc2)o1)c1nc2ccccc2[nH]1	7.08µM*[quencher]	?	3.9%	-9.9%	?
CC(C)(C)c1ccc(C(=O)CCCSC2=C(C#N)C(c3ccco3)C3=C(CCCC3=O)N2)cc1 (stereo unspecified)	-13.9%	-15.8%	-1.8%	-0.6%	-15.4%
CN1/C(=C/C2CC(=O)N(c3cccc4ccccc34)C2=O)C(C)(C)c2ccccc21 (stereo unspecified)	-17.4%	-2.5%	0.8%	-10.1%	?
CN(C)S(=O)(=O)c1ccc(C(=O)NCCSc2c(-c3ccc(Br)cc3)[nH]c3ccccc23)cc1	4.47µM*[quencher]	?	-0.8%	-2.2%	-5.8%
COc1ccccc1N1CSC2=C(C#N)C(c3ccc(SC)cc3)CC(=O)N2C1 (stereo unspecified)	-24.4%	?	-5.8%	4.1%	28.2µM*
O=C1NC(=S)CN1c1ccccc1	-19.3%	?	-2.2%	2.5%	31.6µM*
CC(=O)N1c2ccc(S(=O)(=O)Nc3ccc(Cl)cc3C)cc2CC1C (stereo unspecified)	-12.9%	1.6%	-4.1%	-1.2%	-5.3%
CCC(C)n1c(=O)c2sccc2n2c(CCCC(=O)Nc3ccc(F)cc3)nnc12 (stereo unspecified)	-6.4%	-7.2%	-1.1%	-4.8%	3.1%
CNCCCCc1cnc(C)c2[nH]c3ccccc3c12	-10.7%	-0.3%	-1.5%	-2.4%	-10.2%
CN1/C(=C\P(=O)(N(C)C)N(C)C)C(C)(C)c2ccccc21	?	?	?	25.8%	31.6µM*
Nc1nonc1N/N=C/c1c(O)ccc2ccccc12	10µM*[quencher]	4.9%	-3.8%	-0.5%	?
CC1=C(C#N)c2nc(N)c(C#N)c(C)c2/C1=C\c1ccc(-c2ccccc2C(=O)O)o1	?	?	?	?	8.91µM*
O=[N+]([O-])c1ccc2c(c1N1CCCCC1)=NC1(CCCCC1)[N+]=2[O-]	?	?	-7.8%	-1.9%	12.6µM*
SMILES	Tau fluor cs	Tau FP inhib	TR SRC2 fluor cs	TRb-SRC2 inh	Tau ThT inhib
CCc1ccc(NC(=O)c2sc3nc(C)c(Cl)c(C)c3c2NC(=O)c2ccccc2OC)cc1	-5.5%	-10.5%	10µM*[quencher]	-9.2%	?
O=C(/C=C/c1cccs1)c1ccc(NC(=O)c2cccc(Br)c2)cc1	?	?	-2.3%	2.3%	7.08µM*
COc1ccccc1Nc1sc(C(=O)c2ccc3c(c2)OCO3)c(N)c1S(=O)(=O)c1ccccc1	-14.8%	?	-0.5%	-10.7%	4.0%
COc1ccc(COC(=O)N/N=C2/C[C@@H](O)[C@@H](O)[C@@H]3[C@@H]4C(=O)N(Cc5ccc6c(c5)OCO6)C(=O)[C@H]4CC[C@H]23)cc1	-24.9%[11.6 µM]	-14.2%[11.6 µM]	-3.3%[11.2 µM]	4.7%[11.2 µM]	-19.2%[11.5 µM]
CC1=NN(C(N)=S)C(=O)C1N=Nc1ccc(C)cc1C (stereo unspecified)	?	1.2%	-4.4%	2.0%	3.16µM*
CCOC(=O)c1ccc(NC(=O)CCc2c(C)nc3c(c(C)nn3C)c2C)cc1	-22.5%	-11.9%	-0.4%	1.4%	?
CC1=C(c2ccc(C(C)C)cc2)S(=O)(=O)N=C1N1CCC(C(=O)NCCc2ccco2)CC1	2.5%	-5.1%	25.1µM*[quencher]	-18.8%	?
O=C(Nc1cccc(-c2csc(Nc3ccc(Cl)cc3)n2)c1)c1ccccc1	14.1µM*[quencher]	-11.9%	-1.6%	2.3%	14.1µM*
CCn1c(=N)c(C(=O)NCC2CCCO2)cc2c(=O)n3cc(C)ccc3nc21 (stereo unspecified)	0.9%	1.5%	-2.3%	4.8%	5.7%
CCOc1ccc(NC(=O)CN2C(=O)C3(SCC(=O)N3c3ccc(F)cc3)c3ccccc32)cc1 (stereo unspecified)	-16.2%	-4.5%	-1.6%	-2.0%	-2.6%
C[C@](N)(Cc1ccc(O)c(O)c1)C(=O)O	?	?	-0.4%	-3.5%	?
Cc1ccsc1C=Nc1ccc(O)cc1	?	11.2µM*	-9.1%	31.6µM*	3.55µM*
Cn1nnnc1SCCCNCc1ccccc1OCc1ccccc1F	-1.3%	2.9%	-20.3%	-1.6%	7.6%
CC1=CC(c2ccccc2)n2nc(NS(=O)(=O)c3ccc(C)cc3)nc2N1 (stereo unspecified)	?	?	-3.9%	6.1%	11.2µM*
CCC(=O)Oc1c(Sc2ccc(Cl)cc2)c(C)nn1-c1ccccc1	-29.6%	?	-0.1%	-5.4%	22.4µM*
CN(C)c1ccc(-c2nc3cnccn3c2Nc2cccc(C(F)(F)F)c2)cc1	?	6.7%	-4.3%	3.0%	-16.4%
Cc1nnc(NC(=O)c2sc3nc(-c4cccs4)cc(C(F)(F)F)c3c2N)s1	-14.8%	1.6%	3.6%	6.7%	12.6µM*
CCNc1ccc2noc3c2c1C(=O)c1ccccc1-3	?	28.2µM*	44.7µM*[fluorescent]	14.1µM*	7.94µM*
Cc1ccc(-n2c(C)cc(-c3csc(N)n3)c2C)cc1	-24.2%	-2.7%	1.0%[53 µM]	3.8%[53 µM]	?
CC(C)C[C@@H](CC(=O)N[C@@H](CCC(=O)O)CC(=O)O)NC(=O)[C@@H]1CNCC[C@H]1NC(=O)C[C@@H](NC(=O)C[C@H](Cc1ccccc1)NC(=O)[C@@H]1CNCC[C@H]1N)C(C)C	1.3%	5.8%	-3.6%	1.9%	0.2%
COc1ccc(NC2=Nc3cccc4cccc2c34)cc1	?	?	0.4%	10.9%	12.6µM*
COC(=O)C1=C(C)NC(=O)/C1=C\c1ccc2c(c1)OCO2	-14.8%	6.7%	-1.7%	6.1%	12.6µM*
COc1ccc(NS(=O)(=O)c2ccc3nc(COc4cccc5ccccc45)[nH]c3c2)cc1	10µM*[quencher]	22.4µM*	-0.6%	8.0%	-10.6%
Cc1ccc2nc(-c3ccc(O)cc3)c(Nc3ccc4c(c3)OCCO4)n2c1	25.1µM*[quencher]	16.3%	-2.7%	5.4%	?

Assay outcomes (PubChem BioAssay)
